# Results: PubChem BioAssay (NCATS)
# Records with an inconclusive call do not appear. Calls of active or inactive are those of the source. Calls come from the whole dose curve; as a rule, active = well fitted inhibition curve with a large enough effect; inconclusive = small, poorly fitted or top-dose-only effect; inactive = no such curve, though single readings can be large or run the other way.
# Biological target: Cytochrome P450 2C9 (Homo sapiens) (UniProt P11712)
# Assay: qHTS Assay for Inhibitors and Substrates of Cytochrome P450 2C9 (AID 883); note: nearly all actives have a fitted effect of over 60% in size
# Settings: recombinant CYP2C9, luciferin-H luminescence, 60 min; series mostly up to 57.1 µM
# How it was run: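 Turnover of Luciferin-H (100uM, KM) by 10nM human CYP2C9 was measured over 60 min at 37C with NADPH regeneration; inhibitors and some substrates reduce luminescence. Data normalized to sulphaphenazole 57uM.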
# % is set by controls: 0 for no effect and ±100 for the full control effect; potency is the fitted concentration of half-maximal effect.
# Cytochrome P450 2C9 (Homo sapiens), sequence (P11712 whole entry, looked up): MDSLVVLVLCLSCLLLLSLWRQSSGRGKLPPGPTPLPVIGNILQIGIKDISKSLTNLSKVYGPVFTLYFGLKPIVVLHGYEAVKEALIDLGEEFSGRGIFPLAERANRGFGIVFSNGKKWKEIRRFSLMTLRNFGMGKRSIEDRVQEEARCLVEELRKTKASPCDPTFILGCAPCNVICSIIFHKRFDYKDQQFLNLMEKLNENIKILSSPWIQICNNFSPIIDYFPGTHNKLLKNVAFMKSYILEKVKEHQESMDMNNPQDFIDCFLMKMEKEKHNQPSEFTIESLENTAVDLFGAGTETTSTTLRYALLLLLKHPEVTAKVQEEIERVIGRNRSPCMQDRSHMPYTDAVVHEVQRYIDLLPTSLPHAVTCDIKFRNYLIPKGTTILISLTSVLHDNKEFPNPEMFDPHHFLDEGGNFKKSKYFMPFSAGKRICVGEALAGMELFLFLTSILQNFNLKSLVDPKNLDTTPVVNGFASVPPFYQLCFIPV
Compound,Potency,"activity change, negative = inhibition"
Cc1cc2nc3c(=O)[nH]c(=O)nc-3n(CC(O)C(O)C(O)CO)c2cc1C (stereo not drawn),inactive,
Cc1cc(NC(=O)Nc2ccc(N(C)C)cc2)c2cc(F)cc(F)c2n1,6.31 µM (active),
CN1CCN2c3ncccc3Cc3ccccc3C2C1 (stereo not drawn),0.0501 µM (active),
Cc1ccc(NC(=O)c2cccc(N(C)C)c2)cc1NC(=O)c1ccc(O)cc1,inactive,
NC(=O)c1nnn(Cc2cc(Cl)c(C(=O)c3ccc(Cl)cc3)c(Cl)c2)c1N,,52.5% [at 11.4 µM] (inactive)
CCC(=C(CC)c1ccc(O)cc1)c1ccc(O)cc1,12.6 µM (active),
Clc1ccc(COC(Cn2ccnc2)c2ccc(Cl)cc2Cl)c(Cl)c1 (stereo not drawn),0.316 µM (active),
NS(=O)(=O)c1cc(Cl)c(Cl)c(S(N)(=O)=O)c1,inactive,
